Laboratory results taken from PubChem BioAssay (EPA / NIEHS).
Where “and” joins values, the source holds several entries; their conditions need not be identical. Equal entries are not always repeated. The source holds several records for some structures; these can differ, active in one and inactive in another. Calls of active or inactive are those of the source. The calls were made as follows: active = hit-call score of the fitted dose curve at least 0.9, where 1 is the maximum; inactive = score below 0.9.

What was measured:
[1] = ATG_GLI_CIS: Attagene CIS-FACTORIAL HepG2 Assay for human Zinc Finger Protein GLI1 (AID 2282945); details: HepG2, Attagene cis-factorial reporter mRNA, GLI element; actives raise or lower the signal
In short: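 HepG2 cells transiently transfected with cis-promoter multiplexed reporter units report endogenous transcription factor activity. After 24 h chemical exposure, reporter mRNA was quantified by RT-PCR, 6-FAM labelling, HpaI digestion and capillary electrophoresis, with bidirectional fitting against DMSO.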

[2] = biological target: Bile acid receptor (Homo sapiens) (UniProt Q96RI1); assay: ATG_IR1_CIS: Attagene CIS-FACTORIAL HepG2 Assay for human Nuclear Receptor Subfamily 1 Group H Member 4 (NR1H4), IR1 submotif (AID 2282946); details: IR1 reporter transcription, actives raise or lower the signal
In short: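 Transient MRTU transfection, HepG2; 24 h dosing; RNA → RT-PCR → 6-FAM primer extension → HpaI digest → capillary electrophoresis fluorescence. Gain/loss of signal fitted relative to DMSO.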

[3] = ATG_GRE_CIS: Attagene CIS-FACTORIAL HepG2 Assay for human Glucocorticoid Response Elements (GRE) (AID 2282947); details: HepG2 GRE cis-reporter, Attagene multiplex mRNA; actives raise or lower the signal
In short: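 Following 24 h chemical exposure of transiently transfected HepG2 cells, total RNA was reverse-transcribed and reporter cDNA amplified, fluorescently labelled and sized by capillary electrophoresis. Signal gain or loss was fitted relative to DMSO vehicle.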

[4] = ATG_ISRE_CIS: Attagene CIS-FACTORIAL HepG2 Assay for human Interferon Regulatory Factor 1 (IRF1) binding to an Interferon-Stimulated Response Element (ISRE) (AID 2282948); details: HepG2 ISRE cis-reporter (Attagene), mRNA transcription readout; actives raise or lower the signal
In short: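 Cell-based cis-reporter assay; HepG2; 24 h exposure; reporter mRNA by RT-PCR plus capillary electrophoresis fluorescence; activity in either direction scored relative to DMSO.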

[5] = ATG_M_32_CIS: Attagene CIS-FACTORIAL HepG2 Assay for M32 Transcription Factor (Internal Marker) (AID 2282949); details: HepG2 Attagene cis-factorial M32 reporter, mRNA; actives raise or lower the signal;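 also: background control marker of the multiplexed CIS panel rather than a real target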
In short: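 HepG2 cells transiently transfected with multiplexed cis-regulated reporter units, dosed 24 h. Reporter mRNA quantified by RT-PCR, 6-FAM labelling, HpaI digestion and capillary electrophoresis; bidirectional fit vs DMSO.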

[6] = ATG_M_06_CIS: Attagene CIS-FACTORIAL HepG2 Assay for M06 Transcription Factor (Internal Marker) (AID 2282950); details: HepG2 Attagene CIS-FACTORIAL M06 internal marker reporter; actives raise or lower the signal
In short: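 Fluorescence-labelled RT-PCR products from cis-promoter reporter units, cut with HpaI and resolved by capillary electrophoresis, give the signal. Cells are human HepG2, dosed for 24 h. Serves as background control, fitted relative to DMSO.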

[7] = biological target: Hypoxia-inducible factor 1-alpha (Homo sapiens) (UniProt Q16665); assay: ATG_HIF1a_CIS: Attagene CIS-FACTORIAL HepG2 Assay for human Hypoxia Inducible Factor 1 (HIF1A) (AID 2282951); details: HepG2 Attagene cis-factorial HIF1a reporter transcription; actives raise or lower the signal
In short: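 RT-PCR/capillary electrophoresis fluorescence readout of reporter transcripts from endogenous-TF-driven cis elements in transfected HepG2 cells, 24 h exposure; activity fitted in both directions against DMSO controls.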

[8] = biological target: Hepatocyte nuclear factor 6 (Homo sapiens) (UniProt Q9UBC0); assay: ATG_HNF6_CIS: Attagene CIS-FACTORIAL HepG2 Assay for human Hepatocyte Nuclear Factor 6 (HNF6) (AID 2282952); details: HepG2 Attagene cis-factorial HNF6 reporter transcription; actives raise or lower the signal
In short: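 Multiplexed mRNA reporter assay in transfected HepG2; 24 h dosing; RT-PCR plus capillary electrophoresis fluorescence; DMSO-referenced bidirectional curve fitting.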

[9] = biological target: Heat shock factor protein 1 (Homo sapiens) (UniProt Q00613); assay: ATG_HSE_CIS: Attagene CIS-FACTORIAL HepG2 Assay for human Heat Shock Transcription Factor 1 (HSE) (AID 2282953); details: HepG2 HSE cis-reporter, Attagene RNA transcription; actives raise or lower the signal
In short: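 After a 24 h incubation with test chemical, transfected HepG2 cells were harvested for RNA; reporter transcripts were measured by RT-PCR and capillary electrophoresis. Values reflect gain or loss of signal relative to DMSO.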

[10] = ATG_MRE_CIS: Attagene CIS-FACTORIAL HepG2 Assay for human Metal Responsive Element (MRE) (AID 2282954); details: HepG2 MRE cis-reporter transcription, Attagene multiplex; actives raise or lower the signal
In short: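 Step one: transfect HepG2 with cis-regulated reporter units. Step two: dose 24 h. Step three: isolate RNA, RT-PCR, 6-FAM label, HpaI digest, capillary electrophoresis. Fit bidirectionally to DMSO.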

[11] = biological target: Paired box protein Pax-6 (Homo sapiens) (UniProt P26367); assay: ATG_Pax6_CIS: Attagene CIS-FACTORIAL HepG2 Assay for human Paired Box 6 (PAX6) (AID 2282956); details: HepG2 CIS-FACTORIAL PAX6 reporter transcription, RNA readout; actives raise or lower the signal
In short: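 Multiplexed cis-reporter HepG2 system; 24 h treatment; reporter mRNA read by RT-PCR/CE fluorescence; bidirectional fit vs DMSO.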

[12] = ATG_PXRE_CIS: Attagene CIS-FACTORIAL HepG2 Assay for human Pregnane X Receptor Element (PXRE) (AID 2282957); details: HepG2 Attagene CIS-FACTORIAL PXRE reporter, mRNA; actives raise or lower the signal
In short: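 Cells: HepG2, transiently transfected reporter units under cis promoter control. Exposure: 24 h. Detection: reporter mRNA via RT-PCR/CE fluorescence; bidirectional fitting, DMSO-referenced.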

[13] = ATG_PPRE_CIS: Attagene CIS-FACTORIAL HepG2 Assay for human Peroxisome Proliferator-activated Response Element (PPRE) (AID 2282958); details: HepG2 PPRE cis-element reporter, Attagene transcription factor profiling; actives raise or lower the signal
In short: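 Read-out: fluorescent reporter mRNA fragments resolved by capillary electrophoresis after RT-PCR. HepG2 cells carried transiently transfected PPRE-driven cis reporter constructs and were dosed for 24 h; gain or loss of signal fitted relative to DMSO.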

[14] = ATG_RORE_CIS: Attagene CIS-FACTORIAL HepG2 Assay for human RAR-related Orphan Receptor Element (RORE) (AID 2282959); details: HepG2 Attagene cis-factorial RORE reporter, mRNA; actives raise or lower the signal
In short: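 Readout: fluorescent reporter mRNA by RT-PCR plus capillary electrophoresis, 24 h after dosing transfected HepG2 cells. Endogenous transcription factor activity on a cis promoter element is measured. Gain or loss of signal fitted against DMSO.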

[15] = ATG_Sox_CIS: Attagene CIS-FACTORIAL HepG2 Assay for human SRY-box transcription factor (SOX) (AID 2282960); details: HepG2 Attagene cis-factorial SOX reporter, mRNA; actives raise or lower the signal
In short: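 Read-out: fluorescent RT-PCR products of SOX1-linked reporter transcripts resolved by capillary electrophoresis, fitted bidirectionally against DMSO. Transiently transfected HepG2 cells, 24 h after chemical exposure, endogenous transcription factor activity.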

[16] = biological target: Transcription factor Sp1 (Homo sapiens) (UniProt P08047); assay: ATG_Sp1_CIS: Attagene CIS-FACTORIAL HepG2 Assay for human Specificity Protein 1 (Sp1) (AID 2282961); details: HepG2 Sp1 cis-reporter transcription, actives raise or lower the signal
In short: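 Read-out: fluorescence of 6-FAM-labeled, HpaI-digested RT-PCR products separated by capillary electrophoresis. HepG2 cells carried transfected cis-element reporter units and were exposed to chemicals for 24 h; gain or loss of signal fitted relative to DMSO.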

[17] = ATG_SREBP_CIS: Attagene CIS-FACTORIAL HepG2 Assay for human Sterol Regulatory Element Binding (SREBP) (AID 2282962); details: HepG2 Attagene cis-factorial SREBP reporter, mRNA; actives raise or lower the signal
In short: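 mRNA induction of transfected cis-promoter reporters in HepG2 cells, 24 h post-dose. Detection: RT-PCR with 6-FAM-labelled products, HpaI digest, capillary electrophoresis. DMSO served as negative control and baseline.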

[18] = biological target: Signal transducer and activator of transcription 3 (Homo sapiens) (UniProt P40763); assay: ATG_STAT3_CIS: Attagene CIS-FACTORIAL HepG2 Assay for human Signal Transducer and Activator of Transcription 3 (STAT3) (AID 2282963); details: HepG2, Attagene cis-factorial STAT3 reporter transcription; actives raise or lower the signal
In short: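 Transcript-level reporter assay. HepG2 transient MRTU transfection, 24 h exposure, fluorescence detection after RT-PCR and CE; DMSO baseline.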

[19] = ATG_TA_CIS: Attagene CIS-FACTORIAL HepG2 Assay for human TA Basal Promoter (AID 2282964); details: HepG2 Attagene CIS-factorial TA basal promoter reporter; actives raise or lower the signal
In short: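 Multiplexed mRNA reporter assay, HepG2, 24 h. Reporter cDNA amplified, 6-FAM primer-extended, HpaI-cut, CE-sized; DMSO = negative control and baseline.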

[20] = ATG_PBREM_CIS: Attagene CIS-FACTORIAL HepG2 Assay for human Phenobarbital-responsive Enhancer Module (PBREM) (AID 2282955); details: HepG2 PBREM cis-reporter, Attagene multiplexed transcription; actives raise or lower the signal
In short: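 Reporter mRNA read by RT-PCR, 6-FAM primer extension, HpaI digestion and capillary electrophoresis. Transfected HepG2 cells, 24 h compound exposure. Gain or loss of signal fitted bidirectionally relative to DMSO baseline.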

Measured: AC50

Transcription factor Sp1 (Homo sapiens), sequence (P08047 whole entry, looked up): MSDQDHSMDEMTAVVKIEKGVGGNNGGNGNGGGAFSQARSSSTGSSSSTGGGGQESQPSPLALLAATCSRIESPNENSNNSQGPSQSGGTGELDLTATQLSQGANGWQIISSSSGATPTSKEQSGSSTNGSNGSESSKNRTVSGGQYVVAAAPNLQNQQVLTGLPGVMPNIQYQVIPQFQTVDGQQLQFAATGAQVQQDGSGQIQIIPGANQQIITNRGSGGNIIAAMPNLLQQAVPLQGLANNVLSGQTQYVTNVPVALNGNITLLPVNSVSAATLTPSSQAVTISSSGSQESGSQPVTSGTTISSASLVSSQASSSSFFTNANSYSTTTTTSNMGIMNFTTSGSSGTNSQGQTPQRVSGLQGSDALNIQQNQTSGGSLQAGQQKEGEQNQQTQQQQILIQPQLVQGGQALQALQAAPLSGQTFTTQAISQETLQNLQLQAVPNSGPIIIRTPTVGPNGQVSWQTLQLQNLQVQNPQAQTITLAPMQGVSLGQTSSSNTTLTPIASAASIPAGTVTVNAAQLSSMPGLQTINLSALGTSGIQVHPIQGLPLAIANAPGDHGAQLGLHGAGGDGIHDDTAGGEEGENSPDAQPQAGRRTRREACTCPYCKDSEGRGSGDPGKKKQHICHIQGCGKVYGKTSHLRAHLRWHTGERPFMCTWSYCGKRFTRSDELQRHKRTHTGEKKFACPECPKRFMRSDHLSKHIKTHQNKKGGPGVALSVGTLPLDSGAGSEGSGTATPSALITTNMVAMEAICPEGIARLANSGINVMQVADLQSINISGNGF
Heat shock factor protein 1 (Homo sapiens), sequence (Q00613 whole entry, looked up): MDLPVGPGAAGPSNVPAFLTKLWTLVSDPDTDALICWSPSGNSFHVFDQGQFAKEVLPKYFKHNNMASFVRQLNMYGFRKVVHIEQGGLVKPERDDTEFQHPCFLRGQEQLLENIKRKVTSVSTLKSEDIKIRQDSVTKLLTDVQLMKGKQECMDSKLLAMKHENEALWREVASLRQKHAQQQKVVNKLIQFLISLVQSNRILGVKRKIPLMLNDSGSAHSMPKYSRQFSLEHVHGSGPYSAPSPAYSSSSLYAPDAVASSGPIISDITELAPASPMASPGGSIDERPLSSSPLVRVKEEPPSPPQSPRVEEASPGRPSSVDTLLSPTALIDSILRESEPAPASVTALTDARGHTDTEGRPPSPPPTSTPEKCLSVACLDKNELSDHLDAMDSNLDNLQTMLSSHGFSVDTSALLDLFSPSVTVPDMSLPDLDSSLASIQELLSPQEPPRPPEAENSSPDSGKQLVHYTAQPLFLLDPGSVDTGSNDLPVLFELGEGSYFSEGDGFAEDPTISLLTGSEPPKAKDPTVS
Signal transducer and activator of transcription 3 (Homo sapiens), sequence (P40763 whole entry, looked up): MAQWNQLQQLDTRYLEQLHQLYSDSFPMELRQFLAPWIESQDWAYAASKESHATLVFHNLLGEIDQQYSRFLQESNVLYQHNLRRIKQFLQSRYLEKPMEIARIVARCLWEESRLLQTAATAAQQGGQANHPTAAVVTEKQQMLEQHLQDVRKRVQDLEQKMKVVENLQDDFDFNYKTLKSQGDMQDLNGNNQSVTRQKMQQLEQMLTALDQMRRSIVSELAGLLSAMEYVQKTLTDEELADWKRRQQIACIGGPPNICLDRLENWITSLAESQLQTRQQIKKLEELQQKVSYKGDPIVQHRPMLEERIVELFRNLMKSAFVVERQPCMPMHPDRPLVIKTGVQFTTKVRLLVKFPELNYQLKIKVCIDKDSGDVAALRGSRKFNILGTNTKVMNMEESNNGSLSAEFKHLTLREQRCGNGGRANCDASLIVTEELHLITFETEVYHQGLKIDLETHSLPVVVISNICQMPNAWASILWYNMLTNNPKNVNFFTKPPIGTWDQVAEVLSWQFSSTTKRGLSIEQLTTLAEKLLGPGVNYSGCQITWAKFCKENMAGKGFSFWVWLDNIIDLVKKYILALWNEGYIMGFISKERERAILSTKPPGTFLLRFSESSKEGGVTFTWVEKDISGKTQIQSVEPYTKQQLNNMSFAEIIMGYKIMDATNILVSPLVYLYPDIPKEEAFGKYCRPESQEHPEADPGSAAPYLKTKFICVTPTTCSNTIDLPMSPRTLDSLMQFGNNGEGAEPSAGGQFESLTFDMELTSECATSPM
Hepatocyte nuclear factor 6 (Homo sapiens), sequence (Q9UBC0 whole entry, looked up): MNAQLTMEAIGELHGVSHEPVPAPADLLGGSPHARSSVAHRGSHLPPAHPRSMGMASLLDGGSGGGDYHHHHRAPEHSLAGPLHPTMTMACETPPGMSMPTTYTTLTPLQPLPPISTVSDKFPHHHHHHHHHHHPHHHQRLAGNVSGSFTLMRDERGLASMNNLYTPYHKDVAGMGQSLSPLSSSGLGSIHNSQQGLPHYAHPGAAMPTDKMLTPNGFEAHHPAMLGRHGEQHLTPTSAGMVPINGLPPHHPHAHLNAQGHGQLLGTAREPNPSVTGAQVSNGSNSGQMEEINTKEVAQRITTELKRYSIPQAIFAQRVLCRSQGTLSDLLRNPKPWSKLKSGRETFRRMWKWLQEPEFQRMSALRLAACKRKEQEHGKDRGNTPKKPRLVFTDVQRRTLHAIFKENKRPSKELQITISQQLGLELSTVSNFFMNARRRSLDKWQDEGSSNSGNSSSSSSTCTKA
Hypoxia-inducible factor 1-alpha (Homo sapiens), sequence (Q16665 whole entry, looked up): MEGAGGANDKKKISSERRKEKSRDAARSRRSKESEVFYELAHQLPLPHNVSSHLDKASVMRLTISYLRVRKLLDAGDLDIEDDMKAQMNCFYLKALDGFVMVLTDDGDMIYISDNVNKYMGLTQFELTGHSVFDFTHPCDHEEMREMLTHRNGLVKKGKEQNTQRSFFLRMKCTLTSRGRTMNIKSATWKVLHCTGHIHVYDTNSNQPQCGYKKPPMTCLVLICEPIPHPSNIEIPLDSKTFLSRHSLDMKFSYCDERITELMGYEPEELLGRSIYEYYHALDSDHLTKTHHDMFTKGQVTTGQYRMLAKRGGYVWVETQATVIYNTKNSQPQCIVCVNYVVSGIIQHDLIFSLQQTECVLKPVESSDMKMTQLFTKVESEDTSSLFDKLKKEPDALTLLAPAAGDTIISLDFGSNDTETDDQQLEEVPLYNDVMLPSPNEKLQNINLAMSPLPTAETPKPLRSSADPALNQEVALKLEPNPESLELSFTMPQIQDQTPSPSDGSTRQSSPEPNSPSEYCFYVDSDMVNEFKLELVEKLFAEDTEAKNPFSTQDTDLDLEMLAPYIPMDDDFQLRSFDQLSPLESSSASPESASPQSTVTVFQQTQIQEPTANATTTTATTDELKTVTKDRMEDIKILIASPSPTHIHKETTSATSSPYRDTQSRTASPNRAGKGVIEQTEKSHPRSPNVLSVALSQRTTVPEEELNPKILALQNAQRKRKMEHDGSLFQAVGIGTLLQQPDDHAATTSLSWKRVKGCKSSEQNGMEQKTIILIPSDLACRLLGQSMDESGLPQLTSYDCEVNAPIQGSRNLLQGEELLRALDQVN
Paired box protein Pax-6 (Homo sapiens), sequence (P26367 whole entry, looked up): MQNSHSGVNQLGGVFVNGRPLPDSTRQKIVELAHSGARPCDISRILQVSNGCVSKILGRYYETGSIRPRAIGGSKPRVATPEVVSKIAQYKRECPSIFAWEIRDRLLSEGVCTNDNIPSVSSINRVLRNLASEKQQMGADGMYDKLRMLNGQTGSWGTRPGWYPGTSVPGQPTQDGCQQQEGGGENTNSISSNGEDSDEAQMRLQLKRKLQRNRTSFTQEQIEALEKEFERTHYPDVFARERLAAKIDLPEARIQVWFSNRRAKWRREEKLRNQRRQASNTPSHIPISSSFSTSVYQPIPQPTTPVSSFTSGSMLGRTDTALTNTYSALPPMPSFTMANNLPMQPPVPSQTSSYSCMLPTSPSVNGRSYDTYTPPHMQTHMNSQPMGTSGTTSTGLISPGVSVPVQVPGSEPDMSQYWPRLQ
Bile acid receptor (Homo sapiens), sequence (Q96RI1 whole entry, looked up): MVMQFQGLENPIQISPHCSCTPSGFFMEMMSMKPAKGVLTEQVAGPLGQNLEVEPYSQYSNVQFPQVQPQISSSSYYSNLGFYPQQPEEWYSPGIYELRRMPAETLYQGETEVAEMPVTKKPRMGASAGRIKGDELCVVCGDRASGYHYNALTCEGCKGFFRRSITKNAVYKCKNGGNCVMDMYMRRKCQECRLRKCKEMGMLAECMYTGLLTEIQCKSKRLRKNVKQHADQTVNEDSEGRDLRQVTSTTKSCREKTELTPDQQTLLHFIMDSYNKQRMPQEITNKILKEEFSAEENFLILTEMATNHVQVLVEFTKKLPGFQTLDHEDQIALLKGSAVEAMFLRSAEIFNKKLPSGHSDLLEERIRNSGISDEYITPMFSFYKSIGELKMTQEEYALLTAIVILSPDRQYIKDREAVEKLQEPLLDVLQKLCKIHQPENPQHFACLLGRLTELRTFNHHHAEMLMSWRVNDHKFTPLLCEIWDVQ

CN(C)Cc1ccccc1O
active: [19] 165 µM
not listed: [20]
inactive: all other assays above

Oc1ccc(Nc2ccccc2)cc1
active: [9] 168 µM | [10] 61.1 µM | [12] 21.9 µM | [14] 74.6 µM | [19] 58.1 µM
inactive: all other assays above

FC(F)(F)C(F)(F)C(F)(F)CI
not listed: [12]
inactive: all other assays above

FC1CC(F)(F)C(F)(F)C1(F)F (stereo not drawn)
inactive: all assays above

FC(F)(F)C(F)(F)CNCC(F)(F)C(F)(F)F
not listed: [12]
inactive: all other assays above

FC(F)(F)C(F)(F)C(F)(F)C(F)(F)C(F)(F)C(F)(F)C(F)(F)C(F)(F)CCS
not listed: [20]
inactive: all other assays above

O=C(CC(=O)C(F)(F)C(F)(F)F)C(F)(F)F
active: [2] 106 µM | [12] 76.4 µM | [13] 51.2 µM and 64 µM
inactive: [1] | [2] | [3] | [4] | [6] | [7] | [8] | [9] | [10] | [11] | [12] | [14] | [15] | [16] | [17] | [18] | [19]

CO[Si](OC)(c1ccccc1)c1ccccc1
not listed: [12]
inactive: all other assays above

C=CC(=O)OCC(F)(F)C(F)(F)C(F)(F)C(F)(F)C(F)(F)C(F)(F)C(F)(F)F
not listed: [5] | [12] | [20]
inactive: all other assays above

c1ccc(B(c2ccccc2)c2ccccc2)cc1
active: [7] 58.4 µM | [10] 51.6 µM | [12] 5.22 µM | [14] 71.5 µM
not listed: [1]
inactive: all other assays above

FC(F)(F)C(F)(F)C(F)(F)C(F)(F)C(F)(F)C(F)(F)C(F)(F)Br
not listed: [5] | [12] | [20]
inactive: all other assays above

CCc1c(Br)c(Br)c(Br)c(Br)c1Br
active: [20] 23.7 µM | [12] 8.3 µM
not listed: [5]
inactive: all other assays above

O=C(O)C(F)(F)C(F)(F)C(F)(F)C(F)(F)C(F)(F)C(F)(F)C(F)(F)C(F)(F)C(F)(F)C(F)(F)C(F)(F)C(F)(F)F
not listed: [1]
inactive: all other assays above

OC[C@@H](O)[C@@H](O)[C@H](O)[C@@H](O)CO
active: [12] 26.3 µM
inactive: [1] | [4] | [5] | [6] | [7] | [8] | [9] | [10] | [11] | [12] | [14] | [15] | [16] | [17] | [18] | [19]
